Assay results published in ChEMBL document CHEMBL1961873, “Compounds: GSK PKIS; Assays: Nanosyn kinase panel” (2012).

How the values were obtained:
[1] = target: Glycogen synthase kinase-3 beta (Homo sapiens) (UniProt P49841); conditions: at 1 µM;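 further: reported values are mean percent inhibition of GSK3B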
[2] = target: Homeodomain-interacting protein kinase 1 (Homo sapiens) (UniProt Q86Z02); conditions: at 0.1 µM
[3] = target: Homeodomain-interacting protein kinase 1 (Homo sapiens) (UniProt Q86Z02); conditions: at 1 µM
[4] = target: T1, Homeodomain-interacting protein kinase 4 (Homo sapiens) (UniProt Q8NE63); conditions: at 0.1 µM
T1 sequence (whole entry): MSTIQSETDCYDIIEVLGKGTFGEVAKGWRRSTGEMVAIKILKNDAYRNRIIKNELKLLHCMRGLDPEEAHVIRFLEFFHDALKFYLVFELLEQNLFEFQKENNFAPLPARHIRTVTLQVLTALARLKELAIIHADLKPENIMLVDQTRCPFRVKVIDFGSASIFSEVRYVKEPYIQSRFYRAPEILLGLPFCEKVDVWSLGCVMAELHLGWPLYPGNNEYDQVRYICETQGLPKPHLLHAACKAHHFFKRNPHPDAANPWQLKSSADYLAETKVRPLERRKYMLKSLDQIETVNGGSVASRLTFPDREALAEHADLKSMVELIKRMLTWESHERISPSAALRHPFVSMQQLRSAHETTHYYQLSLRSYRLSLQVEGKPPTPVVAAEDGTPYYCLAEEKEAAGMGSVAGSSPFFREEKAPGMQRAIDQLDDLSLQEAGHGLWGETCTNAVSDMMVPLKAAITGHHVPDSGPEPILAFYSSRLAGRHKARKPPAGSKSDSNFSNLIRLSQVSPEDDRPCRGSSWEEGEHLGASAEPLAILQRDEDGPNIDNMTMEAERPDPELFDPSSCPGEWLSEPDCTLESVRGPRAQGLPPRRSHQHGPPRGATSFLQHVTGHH

[5] = target: T1, Homeodomain-interacting protein kinase 4 (Homo sapiens); conditions: at 1 µM
[6] = target: Mitogen-activated protein kinase 9 (Homo sapiens) (UniProt P45984); conditions: at 0.1 µM
Chain of Mitogen-activated protein kinase 9 (Homo sapiens) (P45984 whole entry, looked up): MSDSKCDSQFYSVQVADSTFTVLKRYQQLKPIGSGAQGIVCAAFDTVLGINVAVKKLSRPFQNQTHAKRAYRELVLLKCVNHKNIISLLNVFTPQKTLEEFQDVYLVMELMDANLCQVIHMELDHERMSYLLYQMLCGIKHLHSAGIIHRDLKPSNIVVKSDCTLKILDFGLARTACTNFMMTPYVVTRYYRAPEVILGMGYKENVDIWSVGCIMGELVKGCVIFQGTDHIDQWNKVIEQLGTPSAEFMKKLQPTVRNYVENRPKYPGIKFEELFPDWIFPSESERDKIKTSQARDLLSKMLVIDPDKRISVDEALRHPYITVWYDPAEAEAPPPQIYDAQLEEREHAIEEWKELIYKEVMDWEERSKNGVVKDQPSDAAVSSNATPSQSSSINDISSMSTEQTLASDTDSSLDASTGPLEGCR

[7] = target: Mitogen-activated protein kinase 9 (Homo sapiens) (UniProt P45984); conditions: at 1 µM
[8] = target: Mitogen-activated protein kinase 1 (Homo sapiens) (UniProt P28482); conditions: at 0.1 µM
Chain of Mitogen-activated protein kinase 1 (Homo sapiens) (P28482 whole entry): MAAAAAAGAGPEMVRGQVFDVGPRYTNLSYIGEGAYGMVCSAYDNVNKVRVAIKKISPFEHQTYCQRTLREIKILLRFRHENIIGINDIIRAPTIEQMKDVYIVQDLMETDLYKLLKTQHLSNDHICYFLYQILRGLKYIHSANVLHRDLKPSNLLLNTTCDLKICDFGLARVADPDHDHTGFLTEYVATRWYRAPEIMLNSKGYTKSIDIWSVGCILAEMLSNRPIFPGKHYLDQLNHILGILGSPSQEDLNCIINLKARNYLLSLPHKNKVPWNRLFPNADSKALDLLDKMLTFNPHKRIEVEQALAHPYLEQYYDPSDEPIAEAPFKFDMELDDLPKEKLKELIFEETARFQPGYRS

[9] = target: Mitogen-activated protein kinase 1 (Homo sapiens) (UniProt P28482); conditions: at 1 µM
[10] = target: Mitogen-activated protein kinase 3 (Homo sapiens) (UniProt P27361); conditions: at 0.1 µM;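 further: each value is a mean inhibition figure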
Chain of Mitogen-activated protein kinase 3 (Homo sapiens) (P27361 whole entry): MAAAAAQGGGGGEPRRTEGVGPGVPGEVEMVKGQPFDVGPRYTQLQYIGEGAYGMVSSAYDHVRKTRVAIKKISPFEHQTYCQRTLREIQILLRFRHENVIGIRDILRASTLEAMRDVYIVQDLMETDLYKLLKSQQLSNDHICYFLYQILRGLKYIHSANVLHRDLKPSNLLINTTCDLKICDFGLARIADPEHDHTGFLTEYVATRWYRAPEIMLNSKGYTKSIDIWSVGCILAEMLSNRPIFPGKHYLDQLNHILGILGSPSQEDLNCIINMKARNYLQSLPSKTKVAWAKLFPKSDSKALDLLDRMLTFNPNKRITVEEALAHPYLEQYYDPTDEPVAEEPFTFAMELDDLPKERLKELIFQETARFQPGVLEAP

Chain of Glycogen synthase kinase-3 beta (Homo sapiens) (P49841 whole entry, looked up): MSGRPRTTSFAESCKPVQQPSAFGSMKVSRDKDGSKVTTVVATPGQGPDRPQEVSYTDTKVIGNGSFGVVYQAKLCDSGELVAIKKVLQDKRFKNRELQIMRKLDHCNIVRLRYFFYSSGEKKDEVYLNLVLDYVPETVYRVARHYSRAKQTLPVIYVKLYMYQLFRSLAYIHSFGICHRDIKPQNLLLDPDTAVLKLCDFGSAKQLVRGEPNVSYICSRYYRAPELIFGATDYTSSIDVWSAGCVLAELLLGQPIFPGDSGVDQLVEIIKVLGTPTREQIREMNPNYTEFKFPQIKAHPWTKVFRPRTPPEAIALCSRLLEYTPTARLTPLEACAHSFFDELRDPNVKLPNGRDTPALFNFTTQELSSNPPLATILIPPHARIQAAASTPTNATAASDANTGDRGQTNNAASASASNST
Chain of Homeodomain-interacting protein kinase 1 (Homo sapiens) (Q86Z02 whole entry, looked up): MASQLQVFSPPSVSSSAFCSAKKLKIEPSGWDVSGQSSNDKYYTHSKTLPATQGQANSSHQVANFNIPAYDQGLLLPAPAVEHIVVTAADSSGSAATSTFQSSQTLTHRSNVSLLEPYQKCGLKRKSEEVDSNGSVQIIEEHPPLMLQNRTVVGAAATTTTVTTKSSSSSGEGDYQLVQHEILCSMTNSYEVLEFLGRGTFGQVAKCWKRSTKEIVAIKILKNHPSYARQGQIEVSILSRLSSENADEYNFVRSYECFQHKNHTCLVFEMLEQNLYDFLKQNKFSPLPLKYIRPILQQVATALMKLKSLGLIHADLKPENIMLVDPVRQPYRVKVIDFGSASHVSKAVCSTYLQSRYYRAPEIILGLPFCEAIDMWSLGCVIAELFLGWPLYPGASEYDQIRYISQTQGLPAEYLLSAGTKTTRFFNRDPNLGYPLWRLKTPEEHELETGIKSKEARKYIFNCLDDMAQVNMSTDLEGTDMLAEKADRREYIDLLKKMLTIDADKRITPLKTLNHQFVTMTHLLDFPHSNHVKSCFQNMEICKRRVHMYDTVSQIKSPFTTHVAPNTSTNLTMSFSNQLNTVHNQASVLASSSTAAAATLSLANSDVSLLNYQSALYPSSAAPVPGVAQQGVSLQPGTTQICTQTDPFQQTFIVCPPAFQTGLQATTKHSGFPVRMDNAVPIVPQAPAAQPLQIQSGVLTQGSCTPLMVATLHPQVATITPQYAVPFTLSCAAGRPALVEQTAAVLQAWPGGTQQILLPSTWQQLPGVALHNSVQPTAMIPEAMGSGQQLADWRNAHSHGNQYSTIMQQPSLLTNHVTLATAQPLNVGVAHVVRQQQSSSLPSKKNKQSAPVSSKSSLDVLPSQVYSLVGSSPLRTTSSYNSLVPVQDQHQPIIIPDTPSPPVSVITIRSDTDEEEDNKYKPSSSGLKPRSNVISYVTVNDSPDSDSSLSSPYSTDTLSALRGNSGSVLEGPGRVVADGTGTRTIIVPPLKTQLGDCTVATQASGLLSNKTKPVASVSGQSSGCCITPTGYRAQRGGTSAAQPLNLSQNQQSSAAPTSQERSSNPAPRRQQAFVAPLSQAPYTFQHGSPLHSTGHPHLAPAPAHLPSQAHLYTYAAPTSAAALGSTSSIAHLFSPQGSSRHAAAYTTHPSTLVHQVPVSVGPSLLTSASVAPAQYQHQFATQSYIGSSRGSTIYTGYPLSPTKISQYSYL

Row | Structure (SMILES) | inhibition [1] [%] | inhibition [2] [%] | inhibition [3] [%] | inhibition [4] [%] | inhibition [5] [%] | inhibition [6] [%] | inhibition [7] [%] | inhibition [8] [%] | inhibition [9] [%] | inhibition [10] [%]
1 | CCn1c(-c2nonc2N)nc2ccccc21 | 17.4 | 1.47 | 4.99 | 1.45 | 4.14 | 3.53 | 2.53 | 1.93 | 3.93 | 3.48
2 | Cc1cccc2c1NC(=O)/C2=N\Nc1ccc(S(N)(=O)=O)cc1 | 7.38 | 1.24 | 4.95 | 2.16 | 1.3 | 1.94 | 4.49 | 2.25 | 0.43 | 2.41
3 | CCn1c(-c2nonc2N)nc2c(C#CC(C)(C)O)ncc(OC3CCNCC3)c21 | 51.8 | 0.21 | 4.91 | 1.04 | 2.64 | 4.13 | 6.93 | 4.51 | 7.43 | 4.27
4 | COc1ccc(-c2cc(-c3c[nH]nc3-c3ccccn3)ccn2)cc1 | 6.22 | 4.42 | 4.88 | 2.68 | -2.34 | 4.47 | 9.74 | 4.07 | 5.26 | 3.56
5 | COc1cc(Nc2nccc(Nc3ccc4c(C)n[nH]c4c3)n2)cc(OC)c1OC | 16.1 | -0.29 | 1.88 | 1.59 | 3.91 | 2.22 | 13.6 | 0.66 | 3.16 | 1.57
6 | CC(C)(CO)CNC(=O)c1ccc2c(c1)/C(=N/Nc1ccc(S(N)(=O)=O)cc1)C(=O)N2 | 66.8 | -4.78 | 13.1 | -0.55 | 4.55 | -0.59 | 8.39 | 8.62 | 42.1 | 1.78
7 | NC(=O)c1sc(-n2cnc3ccc(C(F)(F)F)cc32)cc1OCc1ccccc1Br | 3.8 | 0.1 | 2.51 | 1.27 | 4.18 | 3.06 | 5.5 | 2.67 | 4.49 | 3.25
8 | CN(C)CCOc1ccc(-c2nc(-c3ccncc3)c(-c3ccc4c(c3)CC/C4=N\O)[nH]2)cc1 | 9.68 | 6 | 17.8 | 3.76 | 8.61 | -0.13 | 6.51 | 3.96 | 2.88 | 1.97
9 | FC(F)(F)c1cccc(-c2nn3ncccc3c2-c2ccnc(Nc3ccc4c(c3)OCCO4)n2)c1 | 33.3 | -2.65 | 3.4 | -0.63 | 3.75 | 4.15 | 20.4 | 1.58 | 4.01 | 1.85
10 | Nc1nc(-c2ccc(F)cc2)c(-c2ccc3ncccc3n2)s1 | 19.6 | 4.79 | 13.9 | 4.95 | 11 | 6.33 | 25.3 | 4.29 | 5.05 | 3.56
11 | O=C(O[C@H]1CN[C@H](C#Cc2cc3ncnc(Nc4ccc(Cc5ccccc5)cc4)c3s2)C1)N1CCOCC1 | 2.73 | -2.13 | 0.97 | 0.04 | -1.93 | -0.66 | -0.45 | 3.25 | 3.25 | 2.66
12 | CNC(=O)c1cncc(/C=C/c2ccccc2Cl)c1 | 10 | 1.58 | 2.44 | 0.63 | 1.63 | -1.14 | -1.36 | 0.37 | -1.68 | 0.99
13 | c1ccc(-c2nc3n(c2-c2ccc4c(c2)OCO4)CCC3)nc1 | 6.89 | 0.04 | 0.44 | -0.4 | -0.33 | 1.36 | 1.96 | -0.55 | 0.62 | 0.29
14 | Fc1ccc(-c2nn3ncccc3c2-c2ccnc(Nc3ccc4c(c3)OCCO4)n2)cc1 | 76.1 | -1.25 | -1.1 | -0.3 | 4.58 | 58.4 | 84.9 | 2.51 | 11.1 | 5.61
15 | COc1ccc2[nH]c3c4[nH]c5ccc(OC)cc5c4c4c(c3c2c1)C(=O)NC4=O | 14.7 | 5.17 | 20.7 | 4.28 | 22.8 | 4.65 | 21.7 | 3.5 | 5.44 | 4.93
16 | COc1cc(N2CCN(C(C)C)CC2)ccc1Nc1nc(Nc2ccc(F)cc2C(N)=O)c2cc[nH]c2n1 | 7.27 | 33.9 | 73.7 | 44.8 | 75.1 | 65.5 | 89.1 | 2.91 | 15.3 | 2.87
